Measured values from ChEMBL document CHEMBL1157539, “Thousands of chemical starting points for antimalarial lead identification” (Nature, 2010).

tested on: Plasmodium falciparum; test: GSK_TCMDC: Inhibition of Plasmodium falciparum Dd2 in whole red blood cells, using parasite LDH activity as an index of growth. Test compounds present at 2uM; type: functional

SMILES | Inhibition [%]
COc1csc2cc(Br)ccc12 | 0
Cl.Oc1cccc(Nc2ccnc3cc(-c4ccccn4)ccc23)c1 | 98
Cl.FC(F)(F)c1ccc2c(NCCNc3ccnc4cc(C(F)(F)F)ccc34)ccnc2c1 | 100
COc1cc(F)c2ncc(Cl)c(C(O)CN3CCC(NC(=O)c4ccc5c(n4)NC(=O)CO5)CC3)c2c1.Cl (stereo not given) | 100
CNS(=O)(=O)CCNCc1ccc(-c2ccc3ncnc(Nc4ccc(OCc5ccccc5)cc4)c3c2)o1 | 26
CN1CCN(c2ccnc3ccc(NC(=O)Nc4ccc5c(c4)CCC5=O)cc23)CC1 | 67
Nc1ccc(-c2ccc3ccnc(N)c3c2)cc1 | 68
CCNC(=O)Nc1ccc(N(C)c2ccnc(NC3CC3)n2)cc1 | 80
CCOc1cc(CC)ccc1C1CCN(CCN2CCC(NC(=O)c3ccc(-c4ccc(C#N)cc4)cc3)CC2)CC1 | 71
Oc1ccc(Cl)cc1Nc1nc(C(F)(F)F)nc2ccccc12 | 63
N#Cc1ccc(N(CCOc2ccc(Cl)c(Cl)c2)Cc2ccccc2C(F)(F)F)cc1C(F)(F)F | 57
COc1ccc(NC(=O)[C@H](CC(C)C)Nc2cc(C)nc(NCc3cccc(C)c3)n2)cc1.O=C(O)C(F)(F)F | 90
Cn1c(Sc2ncnc3sccc23)nc2ccccc21 | 100
CCc1ccc(O)c(-c2cc(C(=O)Nc3cccnc3)[nH]n2)c1 | 99
CN1CCN(c2cccc(-c3nnc(-c4ccc(OCC(=O)NCc5cccc(C(F)(F)F)c5)c([N+](=O)[O-])c4)o3)c2)CC1 | 72
Cc1ccccc1C1CCN(c2ccc(C(=O)NC3CC3)cn2)CC1.O=C(O)C(F)(F)F | 95
COc1c(CNCCCCCCNCc2c(OC)c(OC)c3ccccc3c2OC)c(OC)c2ccccc2c1OC.CS(=O)(=O)O | 98
O=C(O)C(F)(F)F.O=c1[nH]ccc2nc(N[C@@H]3CCNC3)nc(Nc3ccc4c(c3)S(=O)(=O)CC4)c12 | 99
CC(Cc1ccc(NC(=O)c2ccc(NCCc3ccccc3)cc2)cc1)NCCc1cccc(Cl)c1.Cl (stereo not given) | 1
C/C(=C\C(=O)NC1CC1)c1ccccc1OCc1ccccc1 | 1

SMILES | Inhibition [%]
Cc1cccc2nc(-c3ccc(-c4ccc(NC(=O)Nc5ccc(F)c(F)c5F)cc4)cc3)[nH]c12 | 97
Cc1cc(NCCC(=O)Nc2ccccc2)nc(NCCc2ccccc2)n1.O=C(O)C(F)(F)F | 8
CCNC(=O)Nc1cccc(-c2cccc(-c3nc4cc(C(F)(F)F)ccc4[nH]3)c2)c1 | 32
CCCC(C(CC1CCC(C)CC1)C(=O)NC(CCCNc1ncccn1)C(=O)Nc1nccs1)N(O)C=O (stereo not given) | 98
CC(NCCc1cccc(Cl)c1)C(O)c1ccc(OCCCCCCOc2ccc(C(O)C(C)NCCc3cccc(Cl)c3)cc2)cc1 (stereo not given) | 100
O=C(/C=C/c1cccc(OC(F)(F)F)c1)NCCCCCN1CCC(c2c[nH]c3ccccc23)CC1 | 13
Cc1[nH]c2ccc(-c3ccccc3)cc2c(=O)c1Br | 97
CC1CCN(C(=O)[C@H](Cc2c[nH]c3ccccc23)NS(=O)(=O)c2ccc(Cl)cc2)CC1 | 99
Cc1cccc2nc(-c3cccc(-c4ccc(C(=O)NCc5nccn5C)cc4)c3)[nH]c12 | 9
COc1cccc(C=CC(=O)N(CCN)Cc2ccccc2)c1.O=C(O)C(=O)O | 0
Cc1cc(=NN=CC=Cc2ccccc2)c2ccc(F)cc2[nH]1 | 30
COc1ccc(CNC2Cc3ccccc3C2)cc1-c1ccc(S(=O)(=O)NCCN2CCCC2)s1.O=C(O)C(F)(F)F | 100
COc1ccc(CN2CCCN(Cc3cccc(NC(=O)c4ccc5ccccc5c4)c3)CC2)cc1.O=C(O)C(F)(F)F | 11
O=C(N[C@@H](CC1CCCCC1)C(=O)NC1CCCc2ccccc21)c1ccc(O)c(-c2ccc(Cl)c(Cl)c2)c1 (stereo not given in full) | 99
Cc1cccc2nc(C3CCN(CC4CCN(C(=O)/C=C/c5ccc(Cl)c(Cl)c5)CC4)CC3)[nH]c12 | 79
O=C(/C=C/c1cccc(C(F)(F)F)c1)NCCCCCN1CCC(c2c[nH]c3ccccc23)CC1 | 14
Cn1cc(CN2CCCC(COC(c3ccccc3)c3ccccc3)C2)cn1 (stereo not given) | 99
CC(=O)Nc1ccc2[nH]cc(C3CCN(CCC4CCN(C(=O)/C=C/c5ccc(Cl)c(Cl)c5)CC4)CC3)c2c1 | 7
Cl.NCC1(c2nc(-c3ccc(Cl)c(O)c3)c(-c3ccncc3)[nH]2)CCCCC1 | 98
COc1cccc(-c2csc(C(=O)NCC3CCN(Cc4ccc(C(C)C)cc4)C3)c2)c1.O=C(O)C(F)(F)F (stereo not given) | 9
